Among all 310,000 compounds or so, about 14,000 (4.5%) showed an effect of 50% or more. The effect is printed as a negative number. Shown is part of a subset that was picked to be rich in strong results.

We go through 87 compounds from paper PMC4336329 (PLoS ONE, 2015).
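Also: peak tail current of the secondary pulse compared with the same well before compound.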

For the test, the target named is human ether-à-go-go-related gene (hERG) potassium channel (human, UniProt Q12809). Description: primary screen, population patch clamp on CHO cells stably expressing hERG; higher = less effect of the substance.
Chain of human ether-à-go-go-related gene (hERG) potassium channel (Q12809 whole entry, looked up): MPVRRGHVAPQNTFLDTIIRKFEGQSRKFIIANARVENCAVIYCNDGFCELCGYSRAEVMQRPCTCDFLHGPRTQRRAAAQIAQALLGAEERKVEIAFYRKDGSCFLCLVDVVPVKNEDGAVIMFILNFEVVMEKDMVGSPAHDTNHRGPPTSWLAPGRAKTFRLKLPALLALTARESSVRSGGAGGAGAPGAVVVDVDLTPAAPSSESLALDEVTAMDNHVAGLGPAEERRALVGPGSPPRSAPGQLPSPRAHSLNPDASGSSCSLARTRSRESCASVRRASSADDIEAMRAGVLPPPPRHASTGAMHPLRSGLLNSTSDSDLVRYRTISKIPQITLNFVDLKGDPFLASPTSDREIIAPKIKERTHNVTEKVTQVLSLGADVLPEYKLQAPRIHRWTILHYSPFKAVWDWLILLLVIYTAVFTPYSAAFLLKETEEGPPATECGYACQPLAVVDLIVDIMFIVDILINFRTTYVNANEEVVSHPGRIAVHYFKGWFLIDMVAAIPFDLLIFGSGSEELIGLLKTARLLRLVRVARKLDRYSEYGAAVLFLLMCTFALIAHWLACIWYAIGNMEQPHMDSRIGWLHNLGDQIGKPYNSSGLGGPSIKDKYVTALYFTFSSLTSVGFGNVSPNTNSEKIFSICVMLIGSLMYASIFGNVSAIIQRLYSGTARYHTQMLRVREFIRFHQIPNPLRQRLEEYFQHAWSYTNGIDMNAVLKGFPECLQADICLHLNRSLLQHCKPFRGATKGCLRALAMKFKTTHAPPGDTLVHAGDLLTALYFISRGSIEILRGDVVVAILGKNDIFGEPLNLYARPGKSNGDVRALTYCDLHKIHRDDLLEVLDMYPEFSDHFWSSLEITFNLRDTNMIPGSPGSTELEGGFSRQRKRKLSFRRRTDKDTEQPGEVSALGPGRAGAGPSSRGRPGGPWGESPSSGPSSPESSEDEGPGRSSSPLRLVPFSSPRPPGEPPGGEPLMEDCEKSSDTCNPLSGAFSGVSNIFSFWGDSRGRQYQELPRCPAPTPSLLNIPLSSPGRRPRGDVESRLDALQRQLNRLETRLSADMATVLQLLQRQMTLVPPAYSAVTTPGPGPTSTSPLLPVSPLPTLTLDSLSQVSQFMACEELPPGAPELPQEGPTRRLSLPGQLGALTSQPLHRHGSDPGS
On to `CO/N=C/NC(=O)NOCc1ccc(Cl)cc1Cl`, for which the “hERG current change (%, negative = inhibition) at 10uM” value was -11.5%.
The value for `CC1(C)CC(=O)C(Sc2ccccc2)=C(O)C1` was 15.8%.
Take `O=C(NCCN1CCOCC1)c1cc2sccc2n1Cc1ccc(F)cc1`: the “hERG current change (%, negative = inhibition) at 10uM” value is -47%.
The result for `O=C(NC1CCN(C(=O)Nc2cccc(Cl)c2)CC1)c1ccccc1` reads 1.02%.
The value for `CCOc1cc(NC(=S)NCC2CCCO2)c(OCC)cc1NC(=O)C1CC1` (stereo not drawn) was 36.2%; that for `CSc1sc(-c2nnc(SCC(=O)Nc3ccccc3)n2C)c2c1C=CCC2` was -2.35%; that for `O=C(OCC1CC(c2ccccc2)=NO1)c1ccc(Cl)cc1` (stereo not drawn) was 18.6%.
The value for `Cc1ccc(Cn2c(C(CO)Nc3nc(-c4ccc(F)cc4)cs3)nc3ccccc32)cc1` (stereo not drawn) was 15.4%.
As for `COc1ccc(CNC(=O)CN(Cc2ccc(C)cc2)S(=O)(=O)c2ccc(Cl)cc2)cc1`, the “hERG current change (%, negative = inhibition) at 10uM” value was -50.9%.
The result for `Cc1cc(C)nc(Nc2ccc(N3CCOCC3)cc2)n1` reads -5.99%; that for `Cc1cc(C)cc(N(CC(=O)NCC2CCCO2)C(=O)CCC(=O)Nc2nccs2)c1` (stereo not drawn), 12.8%.
With `CC(C)(C)c1ccc(/C=C2/SC(N3CCCC3)=NC2=O)cc1`, the “hERG current change (%, negative = inhibition) at 10uM” value was -51.1%.
The result for `CCOc1ncccc1C(=O)OCC(=O)c1ccccc1Br` reads 0.975%; that for `CN(C)S(=O)(=O)c1ccc(N/C=C(\[N+](=O)[O-])S(=O)(=O)c2ccccc2)cc1`, 15.2%; that for `O=C(NCC(c1ccco1)N1CCCC1)c1ccc(S(=O)(=O)Nc2ccccc2Cl)cc1` (stereo not drawn), -11.6%.
The result for `O=C(CCCCn1c(=O)c2ccccc2n(Cc2ccccc2F)c1=O)NC1CCN(Cc2ccccc2)CC1` reads -9.04%.
As for `COc1cccc(/C(C)=N/Nc2ncc(Cl)cc2Cl)c1`, the “hERG current change (%, negative = inhibition) at 10uM” value is on record as -10.3%.
The result for `COc1cc(NC(=O)NCC2CCN(Cc3ccccc3F)CC2)cc(OC)c1` reads -14.9%; that for `CCN(CCCNC(=O)C1CCN(C(=O)c2cc3sccc3n2C)CC1)Cc1ccccc1`, -38.4%.
Regarding `CC1(C)CC(=O)C2=C(C1)OC(N)=C(C#N)C2c1ccccc1` (stereo not drawn), the “hERG current change (%, negative = inhibition) at 10uM” value is recorded as -14.4%.
The value for `C=CCn1c(SCC(=O)Nc2ccc(S(N)(=O)=O)cc2)nnc1-c1cnccn1` was 13%; that for `Cc1ccc(C(=O)NCCCN2CCOCC2)cc1` was 3.81%; that for `COc1ccc(SC[C@H](Cc2ccccc2)N2CCN(C)CCC2=O)cc1` was -52.2%.
The value for `Cn1c(CNc2ccc(Cl)cc2)nnc1SCCN1CCCCC1` was -46.4%; that for `O=C1c2ccc(Oc3ccc([N+](=O)[O-])cc3)cc2C(=O)N1CCCO` was -60.8%.
The result for `CNS(=O)(=O)c1cccc(C(=O)NCC2(N3CCCCC3)CCCCC2)c1` reads -18.3%; that for `CSCCCNC(=O)c1ccc(OC2CCN(C(=O)c3cccnc3)CC2)cc1`, -11.4%.
As to `COc1ccc(C(=O)Cn2c(C(=O)/C=C/c3ccccc3)nc3ccccc32)cc1`, the “hERG current change (%, negative = inhibition) at 10uM” value is listed as -16.4%.
The result for `COCC1CCCN(Cc2nc(-c3ccc4c(c3)OCO4)no2)C1` (stereo not drawn) reads -5.71%; that for `Cc1n[nH]c(=O)c2c(NC(=O)CSc3cc(Cl)ccc3Cl)oc(C)c12`, -10.9%.
The value for `Cc1cc(Nc2cccc(Cl)c2)c2ccccc2n1` was -68.8%; that for `Cc1cc(NCCCN2CCOCC2)n2nc(C)c(-c3ccc(F)cc3)c2n1` was -31.1%.
The value for `CC1CCCN(CC(O)COc2ccc3c(c2)OCO3)C1.Cl` (stereo not drawn) was -15.1%; that for `O=C(/C=C/c1ccc(F)cc1)NC(=S)N1CCCCC1c1cccnc1` (stereo not drawn) was -68.1%.
For the compound `C=CCN1C(=O)/C(=C2/Sc3ccccc3N2C)SC1=Nc1c(C)n[nH]c1C`, the “hERG current change (%, negative = inhibition) at 10uM” value was -3.99%.
The value for `COC(=O)C1=C(c2c(C)noc2C)C[C@@H]2CC[C@H]1N2C(=O)NCCO` was 20%; that for `CCOc1ccc(S(=O)(=O)N2CCC(C(=O)NCc3ccco3)CC2)cc1` was -53%.
As to `COc1ccc([C@H]2CC(=O)C=C(c3ccc(F)cc3OCc3ccccc3)C2)cc1OC`, the “hERG current change (%, negative = inhibition) at 10uM” value is listed as 12.1%.
For the compound `COc1ccc(C(=O)Nc2ccc3nc(N4CCN(C)CC4)cc(C)c3c2)c(OC)c1`, the “hERG current change (%, negative = inhibition) at 10uM” value was -0.388%.
The result for `C=CCn1c(SCC(=O)Nc2cccc(C)c2)nnc1-c1cnccn1` reads -71.9%; that for `O=C(Nc1cccc(F)c1)C1CCN(C(=O)Cc2ccccc2)CC1`, -7.55%.
The value for `Cc1nc2ccccc2c(=O)n1-c1ccc(Cl)c(Cl)c1` was -8.26%; that for `CCCCCCCCN=Cc1c(O)[nH]c(=O)[nH]c1=O` was 4.9%; that for `CN(Cc1ccccc1)S(=O)(=O)c1ccc(Cl)c(C(=O)NCCc2ccccn2)c1` was -61.8%.
The result for `O=C(CSc1nnc2ccccn12)NCc1ccco1` reads 22.3%; that for `CC(C)(C)NC(=O)/C=C/c1cccc(C(F)(F)F)c1`, -8.66%.
As to `CN1CCN(CCCNC(=O)C2CCN(c3nnc(-n4cccc4)s3)CC2)CC1`, the “hERG current change (%, negative = inhibition) at 10uM” value was 20.2%.
The result for `O=C(N/N=C/c1cc(Br)cs1)c1ccc2c(c1)OCCO2` reads 10.2%; that for `CCOC(=O)c1ccc(NC(=O)c2cccc(C)c2[N+](=O)[O-])cc1`, 4.73%; that for `CCOc1ccc2nc(N(CCN(CC)CC)C(=O)c3cccc([N+](=O)[O-])c3)sc2c1.Cl`, -59.5%.
Regarding `N#Cc1ccccc1OCc1nnc(-c2ccccc2Br)o1`, the “hERG current change (%, negative = inhibition) at 10uM” value was determined as 14.1%.
With `O=C1CC2(CCCCC2)Oc2ccc(O)cc21`, the “hERG current change (%, negative = inhibition) at 10uM” value turned out to be -11.8%.
Consider `FC(F)(F)c1ccccc1CN1CCN(C2CCCCCC2)CC1.O=C(O)C(=O)O`, for which the “hERG current change (%, negative = inhibition) at 10uM” value is reported as -49.3%.
The result for `O=C(CCCNC(=O)/C(=C/c1ccc(Br)cc1)NC(=O)c1ccccc1)OCc1ccccc1` reads -38.8%.
The value for `Cc1ccc(CNC(=O)C(c2ccccc2)c2ccccc2)cc1` was -64%; that for `Cl.O=C(O)CN1C2=NCCCN2c2ccccc21` was 16.1%.
The result for `Cc1ccc(-c2noc(Cn3cc(S(=O)(=O)N4CCCC4)ccc3=O)n2)cc1` reads 8.62%.
As for `N#Cc1cc2c(nc1SCC(=O)O)CCCCC2`, the “hERG current change (%, negative = inhibition) at 10uM” value was determined as 3.05%.
Turning to `COc1ccc(/C=N/NC2=NCCCCC2)cc1`, the “hERG current change (%, negative = inhibition) at 10uM” value is recorded as -43.7%.
The result for `O=C(/C=C/c1c(F)cccc1Cl)c1ccc(O)cc1` reads 1.1%; that for `O=C(c1ccc2nc(N3CCOCC3)sc2c1)N1CCN(C(=O)c2ccco2)CC1`, -47.4%.
On to `Cc1ccc(NC(=O)CSc2nc3ccccc3c(=O)n2CCCC(=O)NCCCN2CCOCC2)cc1C`, for which the “hERG current change (%, negative = inhibition) at 10uM” value is reported as -69.1%.
The value for `O=C(NCCCN1CCOCC1)c1ccc(CS(=O)(=O)c2ccc(Br)cc2)o1` was -6.32%.
As for `Cc1oc(-c2cccc(Cl)c2)nc1CN1CCCC(C(=O)NC(C)c2ccc3c(c2)OCCO3)C1` (stereo not drawn), the “hERG current change (%, negative = inhibition) at 10uM” value is -57.5%.
The result for `Cc1ccc(S(=O)(=O)Nc2ccc(S(=O)(=O)Nc3cc(C)nc(C)n3)cc2)cc1` reads 23.3%; that for `CCN(CCCCCCN)c1ccc2c(=O)[nH][nH]c(=O)c2c1`, 6.75%.
On to `Cn1c(O)c(N=NC(=O)c2ccccc2O)c2ccccc21`, for which the “hERG current change (%, negative = inhibition) at 10uM” value stood at 13.6%.
The value for `COc1ccc(CCNC(=O)CN2CCN(c3cccc(C(F)(F)F)c3)CC2)cc1` was -46.3%.
As to `N#Cc1ccc(OCC(=O)N(C2CCCCC2)C2CCS(=O)(=O)C2)cc1` (stereo not drawn), the “hERG current change (%, negative = inhibition) at 10uM” value is on record as -50.1%.
As for `Cl.OCCN1CCN(CC(O)COCc2ccc3c(c2)OCO3)CC1` (stereo not drawn), the “hERG current change (%, negative = inhibition) at 10uM” value came out at -1.01%.
The result for `Cc1cc(C(=O)N/N=C/c2ccco2)n[nH]1` reads 31.6%; that for `CCOc1cc(N2CCOCC2)c(OCC)cc1NC(=O)c1oc2ccccc2c1C`, 18.6%; that for `COc1ccc(N2CCN(CC(O)COc3ccc(F)cc3)CC2)cc1.Cl` (stereo not drawn), -69.9%.
As to `Cc1cccc(NC(=O)CN(c2ccc(C(C)C)cc2)S(=O)(=O)c2c(C)nn(C)c2C)n1`, the “hERG current change (%, negative = inhibition) at 10uM” value is -12.2%.
The value for `CC1(C)C2CCC13CS(=O)(=O)N[C@@H]3C2` (stereo partly drawn) was 20.5%; that for `CCOc1ccc(NC(=O)CN(C)C(=O)CC2OC(=O)c3ccccc32)cc1OCC` (stereo not drawn) was 0.75%.
The result for `Cc1oc(-c2cccc(Cl)c2)nc1CN1CCC(C(=O)NCC2CCCO2)CC1` (stereo not drawn) reads -57.1%.
As to `O=C(NCCCN1CCOCC1)c1ccc([N+](=O)[O-])cc1[N+](=O)[O-]`, the “hERG current change (%, negative = inhibition) at 10uM” value is reported as 10.5%.
The value for `Cc1cc(-c2n[nH]c(=S)n2/N=C/C=C/c2ccccc2)n[nH]1` was 6.76%; that for `CN(CCc1ccccn1)C(=O)CCC1CCCN(C(=O)c2ccccn2)C1` (stereo not drawn) was 21.8%.
The result for `COCCNC(=O)/C(C#N)=C/c1ccc(N2CCOCC2)o1` reads 9.87%; that for `CSc1nc(C)c2c(n1)N(c1ccc(F)cc1)CC2`, 19.8%; that for `O=C(NC1CC2CCC1C2)c1ccco1` (stereo not drawn), -5.69%.
The value for `CCN1CCN(CCCCOc2ccccc2F)CC1.O=C(O)C(=O)O` was -9.65%; that for `Cc1ccc(OCC(=O)N/N=C/c2ccncc2)cc1C` was 5.75%; that for `COc1ccc(CN(C)C(=O)c2cc(S(=O)(=O)N3CCOCC3)ccc2N2CCCC2)cc1` was -35.2%.
In the case of `CCCCn1c(NC(=O)c2ccc(Br)o2)c(S(=O)(=O)c2ccccc2)c2nc3ccccc3nc21`, the “hERG current change (%, negative = inhibition) at 10uM” value stood at -0.885%.
